An excerpt weighted towards active compounds, which were near 6.7% of everything screened.
T cruzi growth-1: inhibitors of T. cruzi proliferation. T. cruzi beta-gal in NIH3T3, GalScreen luminescence, 90 h. inhibition, % at 8.34 µM. 77,000 tested, 5.9% active. AID 624255;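 active = mean inhibition above about 93%, with at least 55% of replicates each passing it, limit read from the data, passing the limit was not always enough; inconclusive = only one of those two conditions holds; inactive = neither condition holds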
C diff HTS: inhibitors of Clostridium difficile growth. Clostridium difficile clinical isolate growth, OD600, 24 h; active compounds read low. growth activity, negative = inhibition, % at 16 µg/mL (by protocol). 86,000 tested, 0.25% active. AID 1259249;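 active = mean growth activity at or below -80% and every replicate also at or below -80%; inconclusive = mean at or below -80% but some replicate above -80%; inactive = mean growth activity above -80%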
Pf Dd2 growth: blocks growth of Plasmodium falciparum Dd2 parasites | P. falciparum Dd2 growth, SYBR Green, 72 h; active compounds read low | 94,000 tested, 2.3% active | activity change, % at 10 µM; in the data active = activity change below about -80%; inconclusive = no clear call, values can overlap the other calls
T cruzi growth-2: blocks T. cruzi growth in NIH3T3 host cells; shares compounds with T cruzi growth-1; T. cruzi beta-gal in NIH3T3, GalScreen luminescence, 90 h; inhibition, % at 8.35 µM; 5,600 tested, 72% active;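 active = mean replicate inhibition above about 95% and at least 55% of replicates individually reaching it, limit read from the data; inconclusive = only one of the two criteria is met; inactive = neither criterion is met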
T cruzi growth-3: inhibitors of T. cruzi proliferation. inhibition, % at 2.09 µM. AID 651740. shares compounds with T cruzi growth-1. T. cruzi beta-gal in NIH3T3, GalScreen luminescence, 90 h. 5,600 tested, 21% active;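 active = mean inhibition above about 95%, with at least 55% of replicates also reaching it, limit read from the data; inconclusive = meets just one of the two conditions; inactive = meets neither condition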
NIH3T3 tox: kills mouse NIH/3T3 fibroblasts | shares compounds with T cruzi growth-1 | NIH/3T3 viability, CellTiter-Glo ATP luminescence, 90 h | cytotoxicity (signal decrease), % at 8.35 µM | 5,600 tested, 14% active | AID 651742;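 active = mean signal decrease across replicates above about 35% based on untreated-well scatter, with enough replicates individually passing, limit read from the data; inconclusive = no rule stated though some were filed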
NIH3T3 tox 2: kills mouse NIH/3T3 fibroblasts; 5,600 tested, 56% active; inhibition, % at 24.9 µM; AID 651744; shares compounds with T cruzi growth-1; NIH/3T3 viability, CellTiter-Glo ATP luminescence, 90 h;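 active = mean loss of cell viability signal at or above a set limit, and enough replicates individually reaching it; inconclusive = meets only the mean limit or only the replicate share; inactive = meets neither condition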
Of the large screens only hits and unclear results are named; the others gave an inactive call (follow-up assays come after a bar, where shown); ! = a repeat was not active.

CC=Cc1ccc2n(c1=O)C[C@H]1[C@H](CO)[C@@H](C(=O)NCC3CC3)N(Cc3cccnc3)[C@@H]21 (mixture of isomers)	none
Cc1ccc(S(=O)(=O)N(C)C[C@H]2Oc3cc(C#Cc4ccccc4)ccc3S(=O)(=O)N([C@@H](C)CO)C[C@@H]2C)cc1	none (no result: T cruzi growth-1)
C[C@@H]1CN([C@H](C)CO)S(=O)(=O)c2ccc(C3=CCCC3)cc2O[C@@H]1CN(C)S(C)(=O)=O	none (no result: C diff HTS)
C[C@H]1CN([C@@H](C)CO)S(=O)(=O)c2ccc(-c3ccncc3)cc2O[C@@H]1CN(C)Cc1ccccn1	T cruzi growth-1 117.4 | T cruzi growth-2 102.9 | T cruzi growth-3 99.5 | NIH3T3 tox inactive | NIH3T3 tox 2 85.5
C[C@@H]1CN([C@H](C)CO)C(=O)c2cc(NC(=O)Nc3ccc(C(F)(F)F)cc3)ccc2O[C@@H](C)CCCCO[C@@H]1CN(C)C(=O)NC1CCCCC1	none
COCC(=O)N(C)C[C@@H]1Oc2ncc(C#Cc3ccccc3)cc2C(=O)N([C@@H](C)CO)C[C@H]1C	none
COc1ccc(NC(=O)Nc2ccc3c(c2)C(=O)N([C@@H](C)CO)C[C@H](C)[C@H](CN(C)C(=O)NC(C)C)OCCCC[C@@H](C)O3)cc1	none (no result: T cruzi growth-1)
C[C@@H]1CN([C@H](C)CO)S(=O)(=O)c2ccc(C#CC3CC3)cc2O[C@@H]1CN(C)C(=O)c1cccc(F)c1	none (no result: T cruzi growth-1)
Cc1cccc(-c2ccc([C@H]3[C@@H](CO)N4CCCCN(S(=O)(=O)c5cccc(C)c5)C[C@@H]34)cc2)c1	none
CN1c2ccc(Br)cc2[C@@H]2[C@@H](CCN2S(=O)(=O)c2ccccc2)[C@@H]1CO	none
CC(C)NC(=O)Nc1ccc2c(c1)C(=O)N([C@H](C)CO)C[C@@H](C)[C@H](CN(C)S(=O)(=O)c1ccc(Cl)cc1)OCCCC[C@@H](C)O2	none
COc1cccc(S(=O)(=O)N2CCCCN3[C@H](CO)[C@H](c4ccc(C#CC(C)C)cc4)[C@@H]3C2)c1	none
CNC(=O)C[C@H]1CC[C@H]2[C@@H](COc3ccc(NC(=O)c4ccc5c(c4)OCO5)cc3C(=O)N2C)O1	none
CO[C@H](CN(C)C(=O)Nc1ccc(Cl)cc1)[C@@H](C)CN(Cc1ccccc1Cl)[C@@H](C)CO	T cruzi growth-1 inconclusive (no result: C diff HTS) | T cruzi growth-2 109 | T cruzi growth-3 inactive | NIH3T3 tox inactive | NIH3T3 tox 2 40
O=C(C[C@@H]1C[C@H]2c3cc(NC(=O)Nc4ccc(F)cc4)ccc3O[C@H]2[C@@H](CO)O1)NCC1CC1	none
Cc1ccc(-c2ccc3c(c2)O[C@H](CN(C)C(=O)Nc2ccccc2)[C@H](C)CN([C@@H](C)CO)S3(=O)=O)cc1	none (no result: T cruzi growth-1)
C[C@H](CO)N1C[C@H](C)[C@H](CN(C)C(=O)CCC(F)(F)F)OCCCC[C@H](C)Oc2ccc(NS(=O)(=O)c3cccs3)cc2C1=O	none
CCCN(C)C[C@H]1OCCCC[C@H](C)Oc2ccc(NS(=O)(=O)c3cccs3)cc2C(=O)N([C@@H](C)CO)C[C@H]1C	none (no result: T cruzi growth-1)
C[C@@H]1CN([C@@H](C)CO)C(=O)c2cc(-c3ccccc3F)cnc2O[C@@H]1CN(C)Cc1cccc(C(=O)O)c1	none
O=C(O)C[C@H]1C=C[C@@H](NC(=O)c2ccncc2)[C@H](CO)O1	none (no result: C diff HTS)
CO[C@@H]1CN(C)C(=O)c2ccc(NC(=O)C3CCCCC3)cc2OC[C@H](C)N(Cc2nccs2)C[C@H]1C	none (no result: C diff HTS, Pf Dd2 growth)
C[C@@H]1CCCCO[C@@H](CN(C)S(=O)(=O)c2ccc(F)cc2)[C@@H](C)CN([C@@H](C)CO)C(=O)c2cc(NC(=O)C3CCCCC3)ccc2O1	none
COc1ccccc1-c1ccc2c(c1)O[C@H](CN(C)S(=O)(=O)c1ccccc1)[C@H](C)CN([C@H](C)CO)S2(=O)=O	T cruzi growth-1 95 | T cruzi growth-2 105 | T cruzi growth-3 inactive | NIH3T3 tox inactive | NIH3T3 tox 2 37
C[C@H](CO)N1C[C@H](C)[C@H](CN(C)C(=O)Nc2ccc(C(F)(F)F)cc2)OCCCC[C@H](C)Oc2ccc(NC(=O)NC3CCCCC3)cc2C1=O	T cruzi growth-1 122 | T cruzi growth-2 inconclusive | T cruzi growth-3 106 | NIH3T3 tox inactive | NIH3T3 tox 2 inactive
Cc1ccc(-c2cnc3c(c2)C(=O)N([C@@H](C)CO)C[C@@H](C)[C@H](CN(C)CC2CCCCC2)O3)cc1	T cruzi growth-1 110 | T cruzi growth-2 95 | T cruzi growth-3 inactive | NIH3T3 tox inactive | NIH3T3 tox 2 104
C[C@@H]1CCCCO[C@H](CN(C)Cc2ccc3c(c2)OCO3)[C@@H](C)CN([C@H](C)CO)C(=O)c2cc(NC(=O)Nc3ccc(F)cc3)ccc2O1	T cruzi growth-1 98 | T cruzi growth-2 112 | T cruzi growth-3 inactive | NIH3T3 tox inactive | NIH3T3 tox 2 inactive
C[C@H](CO)N1C[C@H](C)[C@@H](CN(C)Cc2cccnc2)Oc2cc(-c3cccnc3)ccc2S1(=O)=O	T cruzi growth-1 101! | T cruzi growth-2 inactive | T cruzi growth-3 inactive | NIH3T3 tox inactive | NIH3T3 tox 2 64
C/C=C/c1ccc([C@H]2[C@@H](C#N)N(c3nc(CC)cs3)[C@H]2CO)cc1	T cruzi growth-1 108.5 | T cruzi growth-2 103.3 | T cruzi growth-3 111.4 | NIH3T3 tox inactive | NIH3T3 tox 2 inconclusive
C[C@@H]1CCCCO[C@H](CN(C)C(=O)Nc2ccc(F)cc2)[C@H](C)CN([C@@H](C)CO)C(=O)c2cc(NC(=O)C3CCCCC3)ccc2O1	T cruzi growth-1 inconclusive | T cruzi growth-2 97 | T cruzi growth-3 inactive | NIH3T3 tox inactive | NIH3T3 tox 2 inactive
CC(C)CC#Cc1ccc2c(c1)O[C@@H](CN(C)C(=O)Cc1ccncc1)[C@@H](C)CN([C@@H](C)CO)S2(=O)=O	T cruzi growth-1 inconclusive, Pf Dd2 growth inconclusive | T cruzi growth-2 103 | T cruzi growth-3 inactive | NIH3T3 tox inactive | NIH3T3 tox 2 75
C[C@H](CO)N1C[C@H](C)[C@@H](CN(C)C(=O)c2cccc(F)c2)Oc2ncc(/C=C/c3ccccc3)cc2C1=O	Pf Dd2 growth inconclusive
C[C@@H]1CN([C@H](C)CO)C(=O)c2cc(NC(=O)c3ccncc3)ccc2O[C@@H](C)CCCCO[C@H]1CN(C)S(=O)(=O)c1cn(C)cn1	none
O=C(c1cnccn1)N1CC[C@@H]2[C@H](CO)Nc3ccc(-c4ccccc4F)cc3[C@@H]21	none
COc1ccc(NC(=O)Nc2ccc3c(c2)C(=O)N([C@@H](C)CO)C[C@H](C)[C@@H](CN(C)S(=O)(=O)c2ccc(Cl)cc2)OCCCC[C@H](C)O3)cc1	T cruzi growth-1 113 | T cruzi growth-2 105 | T cruzi growth-3 96 | NIH3T3 tox inactive | NIH3T3 tox 2 inactive
C[C@H]1CN([C@@H](C)CO)S(=O)(=O)c2ccc(C#Cc3ccccc3)cc2O[C@@H]1CN(C)C(=O)Nc1ccccc1	T cruzi growth-1 119 | T cruzi growth-2 102 | T cruzi growth-3 inactive | NIH3T3 tox inactive | NIH3T3 tox 2 40
C[C@@H]1CN([C@@H](C)CO)S(=O)(=O)c2ccc(-c3ccccc3)cc2O[C@@H]1CN(C)C(=O)c1ccc2c(c1)OCO2	none (no result: T cruzi growth-1)
C[C@H](CO)N1C[C@H](C)[C@@H](CN(C)C(=O)c2ccccc2)OCCCC[C@H](C)Oc2ccc(NS(=O)(=O)c3ccc(Cl)cc3)cc2C1=O	none
C[C@H](CO)N1C[C@H](C)[C@@H](CN(C)Cc2ccc(C(F)(F)F)cc2)OCc2cn(nn2)CCCC1=O	none

Source: PubChem BioAssay
